In PubChem BioAssay (NCI):
This is part of a sample that, as a whole, favours compounds with a hit. Of some 79,000 tested, about 15% had one in any assay. Values without a mark were called inactive. Activity calls are given as the source filed them. Cut-off read from the data, not from the text of the source: active = growth inhibition above about 70%; inactive = the rest.

Assays:
[1] = NCI Yeast Anticancer Drug Screen. Data for the rad50 strain (AID 155);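 note: 0% = growth of vehicle-only cultures of the same strain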; conditions: S. cerevisiae rad50 strain growth inhibition, hits give high values
Summary of the method: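 A DNA repair-deficient yeast mutant serves as the test organism; compound-induced growth inhibition is calculated against vehicle-treated cells.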

[2] = NCI Yeast Anticancer Drug Screen. Data for the mec2-1 strain (AID 157); conditions: S. cerevisiae mec2-1 strain, hits give high values
Summary of the method: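 Yeast mec2-1 mutant treated with compound. Readout: growth inhibition vs vehicle controls.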

[3] = NCI Yeast Anticancer Drug Screen. Data for the sgs1 mgt1 strain (AID 161);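 note: 0% = growth of cultures given vehicle only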; conditions: S. cerevisiae sgs1 mgt1 strain, hits give high values
Summary of the method: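 Test agents were incubated with a DNA-repair-mutant yeast strain. Growth was then read and compared against vehicle-treated controls.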

[4] = NCI Yeast Anticancer Drug Screen. Data for the cln2 rad14 strain (AID 165);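 note: 0% = growth equal to vehicle treated cultures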; conditions: S. cerevisiae cln2 rad14 strain, hits give high values
Summary of the method: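 cln2 rad14 yeast strain; compound exposure; growth inhibition read vs vehicle controls.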

[5] = NCI Yeast Anticancer Drug Screen. Data for the bub3 strain (AID 167); conditions: S. cerevisiae bub3 mutant strain, hits give high values
Summary of the method: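 Inhibition values come from growth of compound-treated mutant yeast normalised to vehicle-treated controls.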

[6] = NCI Yeast Anticancer Drug Screen. Data for the mlh1 rad18 strain (AID 175); conditions: S. cerevisiae mlh1 rad18 strain growth inhibition, hits give high values
Summary of the method: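 Yeast w/ defined DNA-repair lesions; compound exposure; growth vs vehicle controls → % inhibition.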

[7] = at 5.0 µM (retest, dose inferred, filed as 0.5)
[8] = at 50.0 µM (retest, dose inferred, filed as 5.0)

SMILES | growth inhibition [1, 7] | growth inhibition [1, 8] | growth inhibition ([1]; at 50.0 µM) | growth inhibition [2, 7] | growth inhibition [2, 8] | growth inhibition ([2]; at 50.0 µM) | growth inhibition [3, 7] | growth inhibition [3, 8] | growth inhibition ([3]; at 50.0 µM) | growth inhibition [4, 7] | growth inhibition [4, 8] | growth inhibition ([4]; at 50.0 µM) | growth inhibition [5, 7] | growth inhibition [5, 8] | growth inhibition ([5]; at 50.0 µM) | growth inhibition [6, 7] | growth inhibition [6, 8] | growth inhibition ([6]; at 50.0 µM)
CC1(C)OC2C(COC(c3ccccc3)(c3ccccc3)c3ccccc3)OC(n3cnc4c(N)ncnc43)C2O1 (stereo not given) | -1% | 80% (active) | 64.9% | 19% | 99% (active) | 56.8% | 11% | 92% (active) | 18.6% | -4% | 89% (active) | 72.5% (active) | -2% | 92% (active) | 48.2% | 32% | 95% (active) | 58.5%
Nc1cccc2c1C(=O)c1ccc(Cl)cc1C2=O | 69% | 81% (active) | 93.7% (active) | 18% | 34% | 71.8% (active) | 4% | 61% | 55% | 0% | 6% | -17.6% | 12% | 39% | 85.4% (active) | 15% | 60% | 44.8%
C/C(CCC1CCc2ccccc2C1)=N\NC(N)=O (stereo not given) | -11% | -8% | 32.2% | -4% | 0% | 12.3% | 1% | 5% | 6.2% | -42% | -13% | -1.45% | 0% | -2% | 11.4% | -8% | -10% | -6.5%
NNC(=S)Nc1ccccc1 | 3% | 5% | -7.25% | -3% | 1% | 79.9% (active) | -1% | 1% | -14.6% | 5% | -4% | -28.9% | 1% | -1% | 2.2% | -1% | 10% | 8.05%
C/C=C/C=C1\C=Cc2c(C(=O)OC)coc(=O)c21 | -9% | 85% (active) | 92% (active) | 14% | 91% (active) | 94.2% (active) | 7% | 85% (active) | 76.3% (active) | -9% | 76% (active) | 62.8% | 15% | 96% (active) | 94% (active) | 14% | 97% (active) | 95% (active)
CCC(C)(C)NCCCCCNc1cc(OC)cc2cccnc12 | -2% | 67% | 76.2% (active) | -5% | 0% | 40.2% | 4% | 22% | 56.4% | 0% | 9% | 21.4% | 6% | 36% | 79% (active) | 2% | 16% | 68.8%
O=S(=O)(NC1CCCCC1)c1ccc2c(c1)OCCOCCOCCOCCO2 | 7% | 22% | 40.3% | 9% | 37% | 23.8% | 0% | 63% | 70.7% (active) | -7% | 39% | 36% | -24% | 53% | 73.2% (active) | 5% | 31% | 65.5%
C=CC(=O)NC(C)C | 1% | 6% | 74.7% (active) | 0% | 2% | -3.7% | 1% | 4% | 19.4% | -1% | 1% | 16.7% | -2% | -4% | 5.8% | 0% | 9% | 40.3%
Clc1ccc([O][In]([O]c2ccc(Cl)cn2)[O]c2ccc(Cl)cn2)nc1 | 1% | 1% | 68.2% | 8% | 8% | 72% (active) | -1% | -1% | 56% | -4% | -4% | 38.9% | -26% | -26% | 48.2% | -5% | -5% | 53.8%
COc1cc(OC(C)C)cc2c1C(=O)C(C(O)(O)C(F)(F)F)=CC2=O | 0% | 84% (active) | 72.4% (active) | 11% | 81% (active) | 85.5% (active) | 2% | 78% (active) | 47.7% | 5% | 85% (active) | 81.2% (active) | 6% | 88% (active) | 82.9% (active) | -8% | 77% (active) | 92.8% (active)
